The record followed here is paper PMC7862700, “An all-to-all approach to the identification of sequence-specific readers for epigenetic DNA modifications on cytosine”.

Holding throughout (experiment): DAPPL (digital affinity profiling via proximity ligation, sequencing); 10 mM Tris-HCl pH 7.5, 50 mM NaCl, 1 mM DTT, 4% glycerol, room temperature, 30 min; GST-TFs on glutathione beads, 16-mer random dsDNA library, 0.1% formaldehyde crosslink after washing; high values mean tight binding
One experiment deals with T1, FEV (Homo sapiens, UniProt Q99581 1-238).
T1 sequence: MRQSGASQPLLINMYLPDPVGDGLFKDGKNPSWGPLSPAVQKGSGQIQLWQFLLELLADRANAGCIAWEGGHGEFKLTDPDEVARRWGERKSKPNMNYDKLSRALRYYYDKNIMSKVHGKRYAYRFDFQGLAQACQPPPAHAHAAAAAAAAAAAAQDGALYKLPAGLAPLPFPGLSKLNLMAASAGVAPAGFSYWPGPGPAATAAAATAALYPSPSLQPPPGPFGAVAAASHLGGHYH
The settings on record: protein: recombinant; tags: N-terminal GST; dsDNA, one strand shown. In short, it runs like this:
(§1)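 After expression in yeast as GST fusions, human transcription factors were bound to glutathione beads, DNA-barcoded and mixed with a tag-only sample. The pools were incubated with 200 nmole of a 16-mer random double-stranded DNA library in Tris/NaCl/DTT/glycerol buffer (30 min, room temperature), washed and crosslinked with 0.1% formaldehyde. Proximity ligation with BsaI/T4 ligase ran for 1 h at 37 °C, before PCR amplification and sequencing on an Illumina NextSeq500. Binding signal is a hexamer's read frequency for a factor divided by its frequency for the tag-only sample.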

A further experiment concerns the target ETV5 (Homo sapiens, UniProt P41161 1-510). The settings on record: protein: recombinant; tags: N-terminal GST; dsDNA, one strand shown. An outline of the steps: as §1
The target in the next experiment is HSF1 (Homo sapiens, UniProt Q00613 1-529). To be noted: protein: recombinant; tags: N-terminal GST; chain copies: 3; dsDNA, one strand shown. An outline of the steps: as §1
The target of a further experiment is T2, SPIC (Homo sapiens, UniProt Q8N5J4 1-248).
T2 sequence: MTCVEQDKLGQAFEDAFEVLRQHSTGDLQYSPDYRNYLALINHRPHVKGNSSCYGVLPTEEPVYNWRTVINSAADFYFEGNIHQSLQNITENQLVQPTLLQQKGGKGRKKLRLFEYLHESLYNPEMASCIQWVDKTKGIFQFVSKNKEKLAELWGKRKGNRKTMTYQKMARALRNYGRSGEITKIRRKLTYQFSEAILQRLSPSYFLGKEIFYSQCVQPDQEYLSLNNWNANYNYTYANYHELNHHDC
To be noted: protein: recombinant; tags: N-terminal GST; dsDNA, one strand shown. In short, it runs like this: as §1

Another experiment deals with ELF4 (Homo sapiens, UniProt Q99607 1-663). To be noted: protein: recombinant; tags: N-terminal GST; dsDNA, one strand shown. In short, it runs like this: as §1
The next experiment concerns the target T3, ELK4 (Homo sapiens, UniProt P28324-2 1-405).
T3 sequence: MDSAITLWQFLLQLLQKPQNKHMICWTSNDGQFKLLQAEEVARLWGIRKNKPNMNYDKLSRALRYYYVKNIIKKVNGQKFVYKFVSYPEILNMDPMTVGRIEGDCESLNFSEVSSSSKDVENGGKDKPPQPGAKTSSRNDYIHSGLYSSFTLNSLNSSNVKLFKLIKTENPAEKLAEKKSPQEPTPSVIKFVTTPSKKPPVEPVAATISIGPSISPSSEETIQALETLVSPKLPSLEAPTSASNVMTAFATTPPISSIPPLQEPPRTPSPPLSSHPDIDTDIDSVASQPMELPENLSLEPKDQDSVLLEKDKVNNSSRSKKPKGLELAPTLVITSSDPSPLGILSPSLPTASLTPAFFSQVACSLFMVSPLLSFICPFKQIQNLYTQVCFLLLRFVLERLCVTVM
To be noted: protein: recombinant; tags: N-terminal GST; dsDNA, one strand shown. An outline of the steps:
as §1

The next experiment deals with T4, ETV2 (Homo sapiens, UniProt O00321 1-342).
T4 sequence: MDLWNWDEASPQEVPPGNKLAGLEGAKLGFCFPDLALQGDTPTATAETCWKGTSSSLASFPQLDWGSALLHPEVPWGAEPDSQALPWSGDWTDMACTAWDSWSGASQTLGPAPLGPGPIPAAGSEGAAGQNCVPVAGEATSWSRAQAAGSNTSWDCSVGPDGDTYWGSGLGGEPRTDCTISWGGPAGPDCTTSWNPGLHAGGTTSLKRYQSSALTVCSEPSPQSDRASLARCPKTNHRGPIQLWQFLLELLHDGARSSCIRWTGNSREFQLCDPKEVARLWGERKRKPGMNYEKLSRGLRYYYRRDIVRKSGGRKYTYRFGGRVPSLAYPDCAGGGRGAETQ
To be noted: protein: recombinant; tags: N-terminal GST; dsDNA, one strand shown. In short, it runs like this: as §1

The target in another experiment is T5, ELF3 (Homo sapiens, UniProt P78545 1-371).
T5 sequence: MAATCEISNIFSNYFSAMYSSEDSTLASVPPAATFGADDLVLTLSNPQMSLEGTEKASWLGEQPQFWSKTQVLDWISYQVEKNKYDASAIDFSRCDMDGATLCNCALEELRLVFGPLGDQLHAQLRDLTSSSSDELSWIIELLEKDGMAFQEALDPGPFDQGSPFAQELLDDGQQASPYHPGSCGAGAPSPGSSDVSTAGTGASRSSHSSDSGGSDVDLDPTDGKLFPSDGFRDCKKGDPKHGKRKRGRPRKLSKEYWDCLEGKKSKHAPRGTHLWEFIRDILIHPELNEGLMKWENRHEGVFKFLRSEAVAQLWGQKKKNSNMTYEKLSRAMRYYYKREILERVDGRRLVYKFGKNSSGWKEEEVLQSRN
The settings on record: protein: recombinant; tags: N-terminal GST; dsDNA, one strand shown. In short, it runs like this: as §1

Another experiment deals with CRX (Homo sapiens, UniProt O43186 1-299). The settings on record: protein: recombinant; tags: N-terminal GST; dsDNA, one strand shown. In short, it runs like this:
as §1

For the next experiment, the target named is ETV1 (Homo sapiens, UniProt P50549 1-477). The settings on record: protein: recombinant; tags: N-terminal GST; dsDNA, one strand shown. An outline of the steps:
as §1

In another experiment the target is T6, ERF (Homo sapiens, UniProt P50548 1-548).
T6 sequence: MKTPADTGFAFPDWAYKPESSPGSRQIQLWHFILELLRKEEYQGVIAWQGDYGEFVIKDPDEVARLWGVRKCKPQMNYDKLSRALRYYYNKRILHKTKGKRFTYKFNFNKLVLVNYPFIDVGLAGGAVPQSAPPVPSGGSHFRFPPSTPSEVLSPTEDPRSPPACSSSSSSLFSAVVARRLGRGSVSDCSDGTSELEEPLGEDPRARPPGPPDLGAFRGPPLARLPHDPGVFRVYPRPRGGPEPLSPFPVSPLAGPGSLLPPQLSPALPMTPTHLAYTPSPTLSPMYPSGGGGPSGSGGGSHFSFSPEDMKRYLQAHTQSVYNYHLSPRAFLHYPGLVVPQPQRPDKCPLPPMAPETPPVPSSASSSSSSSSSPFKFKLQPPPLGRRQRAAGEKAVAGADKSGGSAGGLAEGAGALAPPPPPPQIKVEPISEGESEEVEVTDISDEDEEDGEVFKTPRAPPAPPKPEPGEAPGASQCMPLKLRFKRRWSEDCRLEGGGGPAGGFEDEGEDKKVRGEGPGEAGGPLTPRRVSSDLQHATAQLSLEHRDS
The settings on record: protein: recombinant; tags: N-terminal GST; dsDNA, one strand shown. In short, it runs like this: as §1

The target in the next experiment is T7, ETV3L (Homo sapiens, UniProt Q6ZN32 1-361).
T7 sequence: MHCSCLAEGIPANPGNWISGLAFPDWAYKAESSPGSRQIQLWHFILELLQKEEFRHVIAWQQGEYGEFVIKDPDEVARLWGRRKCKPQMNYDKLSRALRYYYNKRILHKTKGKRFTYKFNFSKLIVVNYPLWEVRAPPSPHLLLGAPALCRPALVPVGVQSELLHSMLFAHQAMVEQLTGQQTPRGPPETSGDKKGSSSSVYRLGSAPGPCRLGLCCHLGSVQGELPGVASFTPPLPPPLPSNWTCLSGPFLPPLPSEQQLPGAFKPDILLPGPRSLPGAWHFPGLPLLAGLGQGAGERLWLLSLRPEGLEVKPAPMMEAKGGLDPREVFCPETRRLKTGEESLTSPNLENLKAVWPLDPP
The settings on record: protein: recombinant; tags: N-terminal GST; dsDNA, one strand shown. An outline of the steps: as §1

For the next experiment, the target named is T8, ETS2 (Homo sapiens, UniProt P15036 1-469).
T8 sequence: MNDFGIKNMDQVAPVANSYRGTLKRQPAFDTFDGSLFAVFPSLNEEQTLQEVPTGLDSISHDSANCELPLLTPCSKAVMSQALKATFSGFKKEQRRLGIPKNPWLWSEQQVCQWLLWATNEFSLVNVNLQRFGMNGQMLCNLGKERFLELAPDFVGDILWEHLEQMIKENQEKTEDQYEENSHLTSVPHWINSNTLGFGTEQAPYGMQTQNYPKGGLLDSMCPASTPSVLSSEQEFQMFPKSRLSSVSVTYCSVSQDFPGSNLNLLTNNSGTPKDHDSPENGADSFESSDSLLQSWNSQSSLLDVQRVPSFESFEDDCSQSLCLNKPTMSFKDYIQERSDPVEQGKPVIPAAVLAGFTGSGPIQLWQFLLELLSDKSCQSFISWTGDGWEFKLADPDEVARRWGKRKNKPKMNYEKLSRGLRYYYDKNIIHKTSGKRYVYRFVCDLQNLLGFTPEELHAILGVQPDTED
To be noted: protein: recombinant; tags: N-terminal GST; dsDNA, one strand shown. In short, it runs like this: as §1

The next experiment has as its target T9, SPDEF (Homo sapiens, UniProt O95238 1-335).
T9 sequence: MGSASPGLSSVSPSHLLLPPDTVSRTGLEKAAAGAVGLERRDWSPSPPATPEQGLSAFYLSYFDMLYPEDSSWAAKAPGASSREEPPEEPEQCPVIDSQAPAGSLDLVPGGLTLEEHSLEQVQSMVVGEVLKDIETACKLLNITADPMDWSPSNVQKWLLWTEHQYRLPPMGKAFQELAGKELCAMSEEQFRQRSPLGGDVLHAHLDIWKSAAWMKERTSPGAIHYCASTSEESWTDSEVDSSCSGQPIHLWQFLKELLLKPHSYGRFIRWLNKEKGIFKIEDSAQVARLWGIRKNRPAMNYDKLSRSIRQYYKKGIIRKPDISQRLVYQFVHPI
To be noted: protein: recombinant; tags: N-terminal GST; dsDNA, one strand shown. An outline of the steps:
as §1

Another experiment addresses T10, ETV7 (Homo sapiens, UniProt Q9Y603 1-341).
T10 sequence: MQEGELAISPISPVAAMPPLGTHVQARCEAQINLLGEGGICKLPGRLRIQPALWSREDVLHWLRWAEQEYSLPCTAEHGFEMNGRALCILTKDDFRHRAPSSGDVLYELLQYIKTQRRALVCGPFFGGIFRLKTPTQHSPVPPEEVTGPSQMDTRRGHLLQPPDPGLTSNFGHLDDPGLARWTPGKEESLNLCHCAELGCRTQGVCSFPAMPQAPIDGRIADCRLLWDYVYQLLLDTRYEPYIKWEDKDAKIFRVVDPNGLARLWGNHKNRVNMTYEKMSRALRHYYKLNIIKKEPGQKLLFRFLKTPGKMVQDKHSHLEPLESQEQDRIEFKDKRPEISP
To be noted: protein: recombinant; tags: N-terminal GST; dsDNA, one strand shown. In short, it runs like this:
as §1

The target of the next experiment is T11, ELF5 (Homo sapiens, UniProt Q9UKW6-2 1-255).
T11 sequence: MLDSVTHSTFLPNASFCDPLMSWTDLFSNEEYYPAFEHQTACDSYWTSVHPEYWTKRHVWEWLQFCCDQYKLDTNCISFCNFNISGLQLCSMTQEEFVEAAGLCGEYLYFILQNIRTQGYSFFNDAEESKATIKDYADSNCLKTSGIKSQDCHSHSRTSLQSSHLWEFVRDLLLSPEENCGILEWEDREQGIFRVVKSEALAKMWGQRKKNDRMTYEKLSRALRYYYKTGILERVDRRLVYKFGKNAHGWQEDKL
To be noted: protein: recombinant; tags: N-terminal GST; dsDNA, one strand shown. An outline of the steps:
as §1

The target of a further experiment is T12, ETV3 (Homo sapiens, UniProt P41162-2 1-143).
T12 sequence: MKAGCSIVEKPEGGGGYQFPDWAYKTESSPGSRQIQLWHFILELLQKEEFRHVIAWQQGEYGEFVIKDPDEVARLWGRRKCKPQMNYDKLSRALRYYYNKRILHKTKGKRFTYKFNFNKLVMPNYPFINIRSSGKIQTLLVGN
The settings on record: protein: recombinant; tags: N-terminal GST; dsDNA, one strand shown. In short, it runs like this:
as §1

The target in another experiment is ETV6 (Homo sapiens, UniProt P41212 1-452). To be noted: protein: recombinant; tags: N-terminal GST; dsDNA, one strand shown. An outline of the steps:
as §1

Chain of HSF1 (Q00613 whole entry): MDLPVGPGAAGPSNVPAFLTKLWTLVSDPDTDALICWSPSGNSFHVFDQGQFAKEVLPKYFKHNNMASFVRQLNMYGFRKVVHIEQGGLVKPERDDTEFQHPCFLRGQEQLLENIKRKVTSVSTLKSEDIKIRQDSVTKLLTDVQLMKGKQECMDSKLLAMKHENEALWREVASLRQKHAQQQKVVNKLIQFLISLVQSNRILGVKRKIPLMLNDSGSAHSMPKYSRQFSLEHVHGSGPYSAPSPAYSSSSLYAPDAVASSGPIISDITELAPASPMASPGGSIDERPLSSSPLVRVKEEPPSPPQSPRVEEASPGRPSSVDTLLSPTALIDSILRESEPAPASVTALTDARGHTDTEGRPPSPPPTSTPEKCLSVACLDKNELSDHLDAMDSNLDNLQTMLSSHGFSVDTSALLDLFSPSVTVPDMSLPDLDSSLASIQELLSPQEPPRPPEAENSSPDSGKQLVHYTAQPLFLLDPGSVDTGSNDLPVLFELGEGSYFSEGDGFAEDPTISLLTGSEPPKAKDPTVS
Chain of ETV6 (P41212 whole entry): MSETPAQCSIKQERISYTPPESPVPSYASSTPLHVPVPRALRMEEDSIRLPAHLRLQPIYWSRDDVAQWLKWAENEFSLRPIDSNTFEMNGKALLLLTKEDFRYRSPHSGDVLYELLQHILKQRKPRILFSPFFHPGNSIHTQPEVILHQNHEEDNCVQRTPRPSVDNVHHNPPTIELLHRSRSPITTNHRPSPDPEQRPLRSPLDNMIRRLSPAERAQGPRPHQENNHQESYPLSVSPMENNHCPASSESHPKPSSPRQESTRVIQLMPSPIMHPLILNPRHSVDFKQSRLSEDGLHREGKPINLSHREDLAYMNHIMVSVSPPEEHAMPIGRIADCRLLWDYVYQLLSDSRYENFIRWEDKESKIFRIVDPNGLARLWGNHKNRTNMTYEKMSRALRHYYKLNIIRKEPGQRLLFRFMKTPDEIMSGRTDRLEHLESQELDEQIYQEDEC
Chain of ETV5 (P41161 whole entry): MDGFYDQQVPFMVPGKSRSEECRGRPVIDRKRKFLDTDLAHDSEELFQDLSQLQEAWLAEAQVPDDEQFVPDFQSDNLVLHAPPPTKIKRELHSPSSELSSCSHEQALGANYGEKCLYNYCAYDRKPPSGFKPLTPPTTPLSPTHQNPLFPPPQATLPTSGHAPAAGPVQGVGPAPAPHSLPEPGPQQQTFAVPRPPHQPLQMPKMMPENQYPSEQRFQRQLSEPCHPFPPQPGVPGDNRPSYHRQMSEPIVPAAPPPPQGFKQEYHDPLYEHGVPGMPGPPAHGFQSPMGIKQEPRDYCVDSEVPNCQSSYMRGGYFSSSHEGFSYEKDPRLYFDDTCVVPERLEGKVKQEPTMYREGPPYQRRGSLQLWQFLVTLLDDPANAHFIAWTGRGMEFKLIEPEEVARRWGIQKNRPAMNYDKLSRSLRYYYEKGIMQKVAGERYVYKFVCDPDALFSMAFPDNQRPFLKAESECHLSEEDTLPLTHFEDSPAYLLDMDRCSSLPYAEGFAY
Chain of CRX (O43186 whole entry): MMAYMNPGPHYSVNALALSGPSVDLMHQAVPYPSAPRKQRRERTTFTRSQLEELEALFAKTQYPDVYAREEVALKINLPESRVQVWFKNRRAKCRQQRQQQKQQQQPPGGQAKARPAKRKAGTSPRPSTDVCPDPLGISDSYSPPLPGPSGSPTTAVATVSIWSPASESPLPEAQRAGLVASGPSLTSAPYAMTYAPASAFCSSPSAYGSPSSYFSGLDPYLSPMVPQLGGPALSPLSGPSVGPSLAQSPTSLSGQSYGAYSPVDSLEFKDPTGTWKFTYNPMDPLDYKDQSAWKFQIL
Chain of ELF4 (Q99607 whole entry): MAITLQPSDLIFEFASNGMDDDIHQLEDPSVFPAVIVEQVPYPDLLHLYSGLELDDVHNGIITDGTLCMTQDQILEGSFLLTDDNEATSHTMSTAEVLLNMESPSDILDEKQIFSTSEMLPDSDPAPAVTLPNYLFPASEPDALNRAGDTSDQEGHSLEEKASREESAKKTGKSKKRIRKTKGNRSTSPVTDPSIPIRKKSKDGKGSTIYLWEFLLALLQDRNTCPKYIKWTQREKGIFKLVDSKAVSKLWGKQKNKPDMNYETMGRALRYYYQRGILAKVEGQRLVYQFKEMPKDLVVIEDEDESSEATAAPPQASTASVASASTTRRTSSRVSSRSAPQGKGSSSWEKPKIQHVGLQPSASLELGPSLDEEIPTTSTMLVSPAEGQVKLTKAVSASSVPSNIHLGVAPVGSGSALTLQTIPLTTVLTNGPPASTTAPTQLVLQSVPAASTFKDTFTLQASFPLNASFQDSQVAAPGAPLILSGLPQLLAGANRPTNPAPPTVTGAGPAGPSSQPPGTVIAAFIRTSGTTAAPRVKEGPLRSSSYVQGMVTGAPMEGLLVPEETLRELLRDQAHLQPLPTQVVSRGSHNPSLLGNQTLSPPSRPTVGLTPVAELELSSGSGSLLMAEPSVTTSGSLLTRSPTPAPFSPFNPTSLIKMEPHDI
Chain of ETV1 (P50549 whole entry): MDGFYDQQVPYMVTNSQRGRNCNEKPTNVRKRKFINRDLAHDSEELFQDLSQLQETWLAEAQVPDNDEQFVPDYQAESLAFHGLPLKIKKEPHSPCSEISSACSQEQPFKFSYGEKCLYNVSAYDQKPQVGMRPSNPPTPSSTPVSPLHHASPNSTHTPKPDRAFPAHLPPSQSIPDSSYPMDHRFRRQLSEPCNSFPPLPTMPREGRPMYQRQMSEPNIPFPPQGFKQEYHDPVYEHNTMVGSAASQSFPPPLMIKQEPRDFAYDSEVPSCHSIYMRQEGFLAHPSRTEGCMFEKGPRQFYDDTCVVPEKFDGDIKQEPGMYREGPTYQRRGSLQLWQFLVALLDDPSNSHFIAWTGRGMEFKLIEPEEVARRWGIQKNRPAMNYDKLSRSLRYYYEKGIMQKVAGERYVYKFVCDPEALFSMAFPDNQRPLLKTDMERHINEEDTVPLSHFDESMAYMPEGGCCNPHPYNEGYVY

As for ACTCTT, the binding signal with FEV was 1.18 fold enrichment (6-mer frequency, TF over GST control); in the experiment with ETV5 it was 1.29 fold enrichment (6-mer frequency, TF over GST control); with HSF1, 1.12 fold enrichment (6-mer frequency, TF over GST control); with SPIC, 1.3 fold enrichment (6-mer frequency, TF over GST control); with ELF4, 1.26 fold enrichment (6-mer frequency, TF over GST control); with ELK4, 1.35 fold enrichment (6-mer frequency, TF over GST control). Besides, the binding signal is 1.31 fold enrichment (6-mer frequency, TF over GST control) with ETV2; 1.14 fold enrichment (6-mer frequency, TF over GST control) in the experiment with ELF3; 1.19 fold enrichment (6-mer frequency, TF over GST control) with CRX; 1.33 fold enrichment (6-mer frequency, TF over GST control) in the experiment with ETV1; 1.31 fold enrichment (6-mer frequency, TF over GST control) with ERF; 1.27 fold enrichment (6-mer frequency, TF over GST control) with ETV3L. The binding signal with ETS2 was 1.15 fold enrichment (6-mer frequency, TF over GST control); with SPDEF, 1.18 fold enrichment (6-mer frequency, TF over GST control); with ETV7, 1.29 fold enrichment (6-mer frequency, TF over GST control); with ELF5, 1.34 fold enrichment (6-mer frequency, TF over GST control); with ETV3, 1.25 fold enrichment (6-mer frequency, TF over GST control); with ETV6 it was 1.25 fold enrichment (6-mer frequency, TF over GST control).
